Test results reported in PubChem BioAssay AID1224921 (Broad Institute, 2016).
The campaign covered roughly 1,400 compounds. About 350 (25%) were called active. Inconclusive results (about 2%) are left out. How the calls were made is not given here. The list is a sample of the results. Potency and affinity values are given separately.

Experiment: inhibitors of Clostridioides difficile proliferation – 4-point retest, confirmation (AID 1224921);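 further: plate controls were DMSO wells for no effect and levofloxacin 16 µg/mL wells for full effect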
Conditions: Clostridioides difficile clinical isolate growth, OD600, 24 h, active compounds read low; at 30 µM unless noted

Max activity, inactive:
CC(C)CC#Cc1ccc2c(c1)O[C@H](CN(C)CC1CC1)[C@H](C)CN([C@H](C)CO)S2(=O)=O 6.75%
COCC(=O)Nc1ccc2c(c1)OC[C@H](C)N(Cc1cncnc1)C[C@@H](C)[C@H](OC)CN(C)C2=O -11.5%
COc1ccc(CNC(=O)N(C)C[C@H]2OCc3ccccc3-c3c(n(C)c4ccccc34)C(=O)N([C@@H](C)CO)C[C@@H]2C)cc1 30.4%
C[C@H]1CN([C@@H](C)CO)C(=O)c2cc(NC(=O)Cc3ccccc3)ccc2O[C@H]1CN(C)C(=O)Nc1ccccc1 -15.5%
C[C@@H]1CN([C@@H](C)CO)C(=O)c2cc(NC(=O)Cc3ccccc3)ccc2O[C@@H]1CN(C)C(=O)Nc1ccccc1 -11.4% [at 0.5 µM]
C[C@@H]1CN([C@H](C)CO)C(=O)c2cc(NC(=O)Cc3ccccc3)ccc2O[C@@H]1CN(C)C(=O)Nc1ccccc1 -4.25%
C[C@H](CO)N1C[C@H](C)[C@H](CN(C)C(=O)Nc2ccccc2)Oc2ccc(NC(=O)Cc3ccccc3)cc2C1=O -7.38%
C[C@H]1CN([C@@H](C)CO)C(=O)CCCn2nncc2CO[C@H]1CN(C)S(=O)(=O)c1ccc(Oc2ccccc2)cc1 10.4%
C[C@H](CO)N1C[C@H](C)[C@H](CN(C)C(=O)Nc2ccc(C(F)(F)F)cc2)Oc2ncc(C3=CCCC3)cc2C1=O 32.4%
CNC[C@@H]1Oc2cc(-c3cccnc3)ccc2S(=O)(=O)N([C@@H](C)CO)C[C@H]1C -5.58% [at 1.95 µM]
COc1ccc(-c2cnc3c(c2)C(=O)N([C@H](C)CO)C[C@H](C)[C@H](CN(C)C(=O)Nc2ccc(F)cc2)O3)cc1 13.9%
Cc1ccc(-c2ccc3c(c2)O[C@H](CN(C)Cc2ccncc2)[C@H](C)CN([C@@H](C)CO)S3(=O)=O)cc1 37.3%
CCS(=O)(=O)Nc1ccc2c(c1)C(=O)N(C)C[C@@H](OC)[C@@H](C)CN(CC1CCCC1)[C@H](C)CO2 10.5%
C[C@H](CO)N1C[C@H](C)[C@@H](CN(C)Cc2ccncc2)Oc2cc(C3=CCCCC3)ccc2S1(=O)=O 25.5% [at 28.5 µM]
O=C(C[C@@H]1C[C@@H]2c3cc(NC(=O)CC4CC4)ccc3O[C@@H]2[C@@H](CO)O1)NCc1cc(F)ccc1F 18.5%
CO[C@@H]1CN(C)C(=O)c2cc(NC(=O)C3CCC3)ccc2OC[C@@H](C)N(Cc2ccncc2)C[C@@H]1C -8.85% [at 8 µM]
C[C@H]1CN([C@@H](C)CO)S(=O)(=O)c2ccc(-c3ccccc3F)cc2O[C@@H]1CN(C)Cc1cccnc1 16.6%
CO[C@@H]1CN(C)C(=O)c2ccc(NC(=O)c3ccc(Oc4ccccc4)cc3)cc2OC[C@@H](C)N(C(C)=O)C[C@H]1C -13.9% [at 2.1 µM]
O=C(C[C@@H]1C=C[C@@H](NC(=O)c2cccc(F)c2)[C@H](CO)O1)Nc1nccs1 13.9%
COc1ccc(S(=O)(=O)Nc2ccc3c(c2)C(=O)N([C@@H](C)CO)C[C@@H](C)[C@@H](CN(C)C(=O)CCC(F)(F)F)OCCCC[C@H](C)O3)cc1 -14.1% [at 8 µM]
CO[C@H]1CN(C)C(=O)c2cc(NS(=O)(=O)c3cccc(F)c3)ccc2OC[C@@H](C)N(Cc2cc(F)ccc2F)C[C@H]1C -7.98% [at 1.95 µM]
C[C@H](CO)N1C[C@H](C)[C@@H](CN(C)Cc2cccnc2)Oc2cc(C#CC3CCCC3)ccc2S1(=O)=O 41.2%
CO[C@@H]1CN(C)C(=O)c2cc(NS(=O)(=O)c3ccc(Cl)cc3)ccc2OC[C@H](C)N(C(=O)NC(C)C)C[C@H]1C -5.33% [at 8 µM]
CCCN1C[C@H](C)[C@@H](OC)CN(C)C(=O)c2cc(NC(=O)c3cccc(OC)c3)ccc2OC[C@@H]1C 12.1%
CO[C@H]1CN(C)C(=O)c2ccc(NC(C)=O)cc2OC[C@H](C)N(Cc2cccc(F)c2)C[C@H]1C -6.29% [at 1.95 µM]
CCC(=O)Nc1ccc2c(c1)C(=O)N(C)C[C@H](OC)[C@@H](C)CN(C(=O)CN1CCOCC1)[C@@H](C)CO2 -6.29% [at 0.5 µM]
CCCC#Cc1ccc([C@@H]2[C@@H](CO)N(S(=O)(=O)c3cccc(F)c3)[C@H]2C#N)cc1 12.2% [at 1.95 µM]
CCC(=O)Nc1ccc2c(c1)OC[C@@H](C)N(C(=O)CC)C[C@@H](C)[C@@H](OC)CN(C)C2=O 3.79% [at 0.5 µM]
C[C@H](CO)N1C[C@H](C)[C@H](CN(C)Cc2cccnc2)Oc2cc(C#CC3CCCC3)ccc2S1(=O)=O 20.9%
COc1ccc(NC(=O)Nc2cccc3c2O[C@H](CN(C)C(=O)NC2CCCCC2)[C@@H](C)CN([C@@H](C)CO)C3=O)cc1 7.95%
CO[C@@H]1CN(C)C(=O)c2cc(NC(=O)c3ccccc3)ccc2OC[C@H](C)N(C)C[C@@H]1C 18.3%
CN(C)C(=O)C[C@H]1CC[C@H](NC(=O)C2CCOCC2)[C@@H](CO)O1 -6%
COCC(=O)N1C[C@@H](C)[C@@H](OC)CN(C)C(=O)c2ccc(NC(=O)NC(C)C)cc2OC[C@@H]1C 17.9%
CCCC(=O)Nc1ccc2c(c1)C(=O)N(C)C[C@H](OC)[C@H](C)CN(Cc1ccccc1)[C@@H](C)CO2 25.4%
COCC(=O)Nc1ccc2c(c1)OC[C@@H](C)N(Cc1ccccc1OC)C[C@@H](C)[C@@H](OC)CN(C)C2=O 16.6%
CO[C@@H]1CN(C)C(=O)c2ccc(NC(C)=O)cc2OC[C@H](C)N(Cc2cccc(F)c2)C[C@H]1C 17.2%
C[C@H]1CN([C@@H](C)CO)C(=O)c2c(c3ccccc3n2C)-c2ccccc2CO[C@H]1CN(C)Cc1cccc(C(=O)O)c1 -5.44% [at 0.5 µM]
COc1ccc(-c2ccc([C@@H]3[C@@H](C#N)N(C(=O)C4CCCC4)[C@H]3CO)cc2)cc1 25.6%
C/C=C/c1ccc2c(c1)O[C@@H](CN(C)C(=O)Cc1ccncc1)[C@H](C)CN([C@@H](C)CO)S2(=O)=O 11.6%
C[C@@H]1CN([C@H](C)CO)S(=O)(=O)c2ccc(C#CC3CC3)cc2O[C@H]1CN(C)Cc1ccccc1F 11.3% [at 1.95 µM]
COCC(=O)Nc1ccc2c(c1)OC[C@@H](C)N(Cc1ccccc1)C[C@@H](C)[C@@H](OC)CN(C)C2=O -9.27% [at 1.95 µM]
CCCNC(=O)Nc1ccc2c(c1)C(=O)N(C)C[C@@H](OC)[C@H](C)CN(Cc1ccccc1)[C@@H](C)CO2 16.6%
COc1cccc(C#Cc2ccc3c(c2)O[C@@H](CN(C)C)[C@@H](C)CN([C@H](C)CO)S3(=O)=O)c1 29.6%
CC(C)CC#Cc1ccc2c(c1)O[C@@H](CN(C)Cc1cccnc1)[C@@H](C)CN([C@@H](C)CO)S2(=O)=O 22.6%
O=C(C[C@@H]1C[C@H]2c3cc(NC(=O)Nc4ccc(C(F)(F)F)cc4)ccc3O[C@H]2[C@@H](CO)O1)NCCc1ccccc1 46.3%
COc1ccc(-c2ccc([C@@H]3[C@@H](C#N)N(C(=O)c4cccc(F)c4)[C@H]3CO)cc2)cc1 19.5%
COc1ccc(C#Cc2ccc3c(c2)O[C@@H](CN(C)C)[C@H](C)CN([C@H](C)CO)S3(=O)=O)cc1 12.4% [at 8 µM]
CCC(=O)Nc1ccc2c(c1)OC[C@@H](C)N(CC1CCCCC1)C[C@@H](C)[C@@H](OC)CN(C)C2=O -9.08% [at 8 µM]
COc1cccc(NC(=O)N[C@H]2C=C[C@H](CC(=O)Nc3ccc(-c4ccccc4)cc3)O[C@@H]2CO)c1 43%
C[C@H]1CN([C@@H](C)CO)S(=O)(=O)c2ccc(C3=CCCCC3)cc2O[C@H]1CN(C)Cc1ccncc1 40.6%
C[C@H]1CN([C@@H](C)CO)C(=O)c2cc(/C=C/c3ccccc3)cnc2O[C@@H]1CN(C)C(=O)CN(C)C -3.88% [at 0.5 µM]
C[C@H](CO)N1C[C@H](C)[C@@H](CN(C)Cc2cccnc2)Oc2cc(C3=CCCCC3)ccc2S1(=O)=O 29%
N#C[C@@H]1[C@@H](c2ccc(C#Cc3ccccc3F)cc2)[C@H](CO)N1C(=O)C1CCCCC1 38.8%
C[C@@H]1CN([C@@H](C)CO)C(=O)c2c(c3ccccc3n2C)-c2ccccc2CO[C@H]1CN(C)S(=O)(=O)c1cccc(C#N)c1 31.4%
O=C(C[C@@H]1C[C@H]2c3cc(NC(=O)Nc4ccc(C(F)(F)F)cc4)ccc3O[C@H]2[C@@H](CO)O1)NCc1ccc(Cl)cc1 -9.79% [at 8 µM]
C[C@@H]1CN([C@H](C)CO)S(=O)(=O)c2ccc(C3=CCCCC3)cc2O[C@H]1CN(C)Cc1ccncc1 -20.4% [at 1.95 µM]
CN1C(=O)c2cc(NC(=O)c3ccc(C(F)(F)F)cc3)ccc2OC[C@H]2O[C@H](CC(=O)NCc3ccc4c(c3)OCO4)CC[C@H]21 -12.1% [at 0.5 µM]
C[C@@H]1CN([C@@H](C)CO)C(=O)c2cc(C#C[C@@H](C)O)cnc2O[C@@H]1CN(C)Cc1ccc(-c2ccccc2)cc1 27.9%
